Reference: PubChem BioAssay (NCI)
The panel holds about 83,000 compounds, 20% with a hit somewhere; the sample as a whole holds those more often.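 Step 1: grow cells in 96-well plates. Step 2: add test compound at a single concentration. Step 3: incubate 48 h. Step 4: record percent growth.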 Unmarked numbers belong to inactive results. Activity calls are given as the source filed them. Rule for the calls: active = growth percent below 10; inactive = the rest.

Legend:
Assay in all cases: NCI-60 one-dose screen, 48 h (100 = growth as untreated, 0 = no growth, -100 = all killed)
Conditions in all cases: 10 µM unless noted
[1] = test system: HCT-15 colon
[2] = test system: SNB-75 CNS
[3] = test system: SNB-19 CNS
[4] = test system: PC-3 prostate
[5] = test system: SK-MEL-5 melanoma
[6] = test system: UACC-62 melanoma
[7] = test system: LOX IMVI melanoma
[8] = test system: SK-MEL-28 melanoma
[9] = test system: U251 CNS
[10] = test system: HT29 colon

| SMILES | growth [1] | growth [2] | growth [3] | growth [4] | growth [5] | growth [6] | growth [7] | growth [8] | growth [9] | growth [10] |
| --- | --- | --- | --- | --- | --- | --- | --- | --- | --- | --- |
| CN1CCN(CCCOc2ccc3nc(Nc4ccc(C(F)(F)F)c(Cl)c4)ccc3c2)CC1 | -36.9% (active) | 4.61% (active) | -41.2% (active) | 8.45% (active) | 34.1% | -36.3% (active) | -83.1% (active) | -73.2% (active) |  |  |
| CCCCCCC[C@@H](O)CC(=O)N[C@H](CCCCN)C(=O)N[C@H](Cc1c[nH]c2ccccc12)C(=O)NC(CCCCN)C(=O)N[C@H](CC(C)C)C(=O)N[C@H](Cc1ccccc1)C(=O)N[C@H](CCCCN)C(=O)N[C@H](CCCCN)C(=O)N[C@H](CC(C)C)C(=O)N1CCCC1C(=O)N[C@H](CCCCN)C(=O)N[C@H](Cc1ccccc1)C(=O)N[C@H](CC(C)C)C(=O)N[C@H](Cc1c[nH]cn1)C(=O)N[C@H](CC(C)C)C(=O)N[C@H](C)C(=O)N[C@H](CCCCN)C(=O)N[C@H](CCCCN)C(=O)N[C@H](Cc1ccccc1)C(=O)O (stereo partly drawn) | -40.3% (active) |  | -46.4% (active) | -55.3% (active) | -25.7% (active) | -39.2% (active) | -38.6% (active) | -39.8% (active) | -60.5% (active) |  |
| OC1CC2c3ccccc3C1c1ccccc12 (stereo not drawn) | 106% | 90.5% | 117% | 100% | 106% | 103% | 97.3% | 112% | 95.8% |  |
| CCOc1ccc(/C=C/C=N/NC(N)=S)cc1 | 58.4% | 80.9% | 95.8% | 94.1% | 96% | 81.9% | 77.4% | 102% | 90.1% |  |
| O=C(CNC(=O)c1cccc2ccccc12)Nc1ccccc1Oc1ccccc1 | 8.09% (active) | 38.9% | 33.8% | 2.31% (active) | -33.1% (active) | 21.3% | 15.5% |  | 11.5% |  |
| CC(C(=O)n1cc(-c2ccccc2)c(-c2ccccc2)c1)c1ccccc1 (stereo not drawn) | 112% | 92.9% | 102% | 95.9% | 99.1% | 106% | 97.8% | 112% | 91.1% |  |
| Clc1ccc2c(c1)NC1(CCSc3ccccc31)n1nccc1-2 (stereo not drawn) | 98.5% | 95.5% | 102% | 81% | 99.4% | 94.7% | 92.3% | 98.4% | 88.6% |  |
| Clc1ccc(-c2nc(-c3ccco3)cn3ccnc23)cc1 | 50.1% | 32% | 30.6% | 60.2% | 58% | 88% | 55.2% | 102% | -51.3% (active) |  |
| Cc1oc2nc[nH]c(=O)c2c1C(=O)/C=C/c1ccc(Cl)cc1 | 19.9% | -11.4% (active) | 42% | 34.2% | 37.5% | 18.2% | 8.44% (active) | 39.4% | 24.3% |  |
| O=P([O-])(O)OP(=O)([O-])O.[NH-][C@H]1CCCC[C@@H]1[NH-].[OH-].[OH-].[Pt+4] | 102% | 86.6% | 107% | 99.5% | 106% |  | 102% |  | 91.1% |  |
| CC(C)(C)c1ccc(S(=O)(=O)Oc2ccc3c4c(c(=O)oc3c2)CCCCC4)cc1 | 30.5% | 39.1% | 82% | 32.9% | -3.23% (active) | 30.3% | 43.2% | 39.4% | 54.3% |  |
| COc1cc(CNC(=O)CCSc2nc3ccccc3c(=O)n2Cc2cc(OC)c(OC)c(OC)c2)cc(OC)c1OC | 17.7% | 17.9% | 56% | 49.5% | 12.6% | 36.3% | 44.6% | 55.8% | 38.3% |  |
| C=C1C(=O)O[C@H]2[C@H]1CC/C(Cn1cc(-c3ccccc3C(F)(F)F)nn1)=C\CC[C@@]1(C)O[C@@H]21 | -70.7% (active) |  | 53.3% | -31.1% (active) | 14.5% |  | -91.7% (active) | -58.9% (active) |  | -85.3% (active) |
| O=C(O)C(Cc1ccccc1)N1C(=O)/C(=C/C(Cl)=C/c2ccc([N+](=O)[O-])cc2)SC1=S (stereo not drawn) | 41.2% | 43% | 32.2% | 31.2% | 2.03% (active) | -56.4% (active) | -74.2% (active) | 3.14% (active) | 8.38% (active) |  |
| CC(C)C[C@H](NC(=O)Cn1ccc(NCc2ccccc2)cc1=O)B(O)O |  | 56.9% | 42.2% | 49.2% | -9.84% (active) |  | -65.5% (active) | 27.4% | 44.6% | -15.2% (active) |
| Cc1ccc(C2=NN(c3ccc(S(N)(=O)=O)cc3)C(c3cn(-c4ccccc4)nc3-c3ccccc3)C2)cc1 (stereo not drawn) |  | 81.6% | 87% | 32.3% | 100% | 83.5% | 91.2% | 116% | 77.4% | 46.3% |
| Cc1nc2scc(-c3ccccc3)n2c(=O)c1CCO |  |  | 98.3% | 87.7% | 100% | 97.6% | 92.3% | 113% | 103% | 103% |

| SMILES | growth [1] | growth [2] | growth [3] | growth [4] | growth [5] | growth [6] | growth [7] | growth [8] | growth [9] | growth [10] |
| --- | --- | --- | --- | --- | --- | --- | --- | --- | --- | --- |
| O=c1cc(C2NCCc3c2[nH]c2ccccc32)c2c(ccc3ccccc32)o1 (stereo not drawn) |  | 51.6% | 88.3% | 56% | 76.4% | 48.7% | 36.8% | 92.7% | 66.1% | 56.2% |
| Clc1ccc(/C=C/c2nc(N3CCOCC3)c3nc(Cl)c(Cl)cc3n2)cc1 |  | 94.3% | 101% | 102% | 90.2% | 106% | 99.8% | 111% | 103% | 105% |
| COc1cc(Cn2c(-c3nonc3N)nc3ccccc32)ccc1C |  | -0.424% (active) | 53.8% | 24.4% | 19.1% | 37.9% | 42.6% | 51.6% | 21.6% |  |
| CC(C)CCN(CCCNc1c2c(nc3ccccc13)CCCC2)CCC(C)C |  | 76.8% | 87.2% | 73.6% | 83.1% | 97.2% | 76.4% | 86.2% | 65.1% | 46.3% |
| COc1ccc(C(=O)c2cc(OC)c(OC)c(OC)c2)cc1/C=C/C(=O)c1ccc(O)cc1 |  | 28.7% | 34.8% | 54.1% | 11.3% | 20.1% | 0.734% (active) | 22.5% | 0.446% (active) | 26.2% |
| CN(C)c1ncc(-c2ccc(C(F)(F)F)cc2)c(NC2CCCCCC2)n1 |  | 78.2% | 71.8% | 22% | 39.6% | 31.4% | 66.2% | 48.9% | 40.1% | 34.4% |
| O=C(Nc1cc(C(F)(F)F)cc(C(F)(F)F)c1)Nc1ccc(OCc2nnc(-c3ccc(Cl)cc3)o2)c(F)c1 |  | 14.8% | 23% | 3.89% (active) | -29.6% (active) | 27.7% | 3.82% (active) | 28.8% | 1.55% (active) |  |
| COc1cc(NS(C)(=O)=O)ccc1Nc1c2ccc([N+](=O)[O-])cc2nc2c(C)cccc12 |  | 5.27% (active) | 21.2% | 8.53% (active) | -0.826% (active) | 16.2% | -3.95% (active) | 41.7% |  | -0.0847% (active) |
| NC(=O)NNC(=O)c1ccccc1 |  | 85.9% | 111% | 96.5% | 104% | 104% | 96.5% | 117% | 97.7% | 113% |
| C=C1C(=O)O[C@H]2[C@H]1CC/C(COC(=O)NCCc1ccc(OC)cc1)=C\CC[C@@]1(C)O[C@@H]21 |  | 79.4% | 45.8% | 45.6% | 72.3% | -46.7% (active) | -26.8% (active) | -5.94% (active) | 59.3% | -58.3% (active) |
| COc1cc(-c2csc(NC(=O)Nc3ccc(Cl)cc3Cl)n2)cc(OC)c1OC |  | 4.13% (active) | 41.7% | 18.7% | 18.4% |  | 28.9% | 62.6% | 25.7% | 10.8% |
| O=C(/C=C/CN1CCCCC1)Nc1cc2c(Nc3ccc(F)c(Cl)c3F)ncnc2cc1OCCOC(F)F |  | -12.1% (active) | 40.9% | 1.81% (active) | 25.3% | 34.1% | 12.5% | 48.6% | 31.1% | 2.26% (active) |
| COc1cc(OC)cc(-c2n[nH]nc2-c2ccc3c(c2)OCO3)c1 |  | -8.14% (active) | 45.1% | 19.4% | 20.2% | 27.5% | 34.4% | 32% | 7.92% (active) | 1% (active) |
| COC(=O)CC/C(C)=N\Nc1ccc([N+](=O)[O-])cc1 |  |  | 99.4% | 45.8% | 73.8% | 26.6% | 16.2% | 96% | 68.4% | 46.6% |
| Cn1cc(C=O)c2ccccc21 |  | 80% | 100% | 83.4% | 99.4% | 106% | 88.4% | 109% | 98.5% | 100% |
| C=C1C(=O)O[C@H]2[C@H]1CC/C(Cn1cc(-c3ccc(N)cc3)nn1)=C\CC[C@@]1(C)O[C@@H]21 |  | 25.6% | 61.3% | 24.1% | 35.3% | -37.4% (active) | -63.6% (active) | -17% (active) | 34.1% | -59.4% (active) |
